Hit rate of the full screen: of about 370,000 compounds, about 2,400 (0.65%) were called active. What follows is part of a selection rich in actives, with near analogues and random picks from the rest. A number with no mark means an inactive call.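 Rule for the calls: active = inhibition above the screen-wide mean plus 3 SD (cut at about 13% in these data); inactive = the rest.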

This assay has as its system HIV-1 integrase (with human LEDGF/p75). Put plainly: blockers of LEDGF/p75-dependent integrase strand transfer – biochemical, TR-FRET, high throughput, primary screen (AID 743269).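 Note: signal is the Cy5 over europium emission ratio at 671 and 618 nm; 0% = plate median of compound wells.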 The note with it: TR-FRET IN-LEDGF/p75 DNA integration, Eu/Cy5; at 3.7 µM; active compounds read high.
On to `CSc1nc(N)c(C#N)c(-c2ccccc2Cl)c1C#N`, for which the inhibition is 30.9% (active). Turning to `O=C(CCl)NC1CCCCN(Cc2cccc(C(F)(F)F)c2)C1=O` (stereo not given), the inhibition is 0.3%.

For the molecule `CCN(CC)S(=O)(=O)c1cc(C(=O)Nc2ccccn2)ccc1C`, the inhibition was 1.24%.

Consider `CCCOc1ccc(Oc2c(Cl)cnn(Cc3cccc4ccccc34)c2=O)cc1`, for which the inhibition was -4.41%.

With `Cc1ccc(-n2c(SCC(=O)Nc3cccc4ccccc34)nnc2-c2ccccn2)cc1`, the inhibition was -0.35%.

For `C[C@H]1CCC/C=C/C(=O)c2c(O)cc(O)cc2CC(=O)O1`, the inhibition was -2.09%. For the molecule `CCOc1ccc(-n2c(SCC(=O)Nc3cc(C)c(NC(=O)c4ccccc4)cc3OC)nnc2-c2cccc(Cl)c2)cc1`, the inhibition was -4.78%. `COC(=O)CC1CCc2cc(C)cc(C(CC(C)C)NC(=O)[C@H](CC(C)C)NC(=O)OCc3ccccc3)c2O1` (stereo not given in full): the inhibition was -0.18%. As for `CCOCCOC(=O)C1=C(C)N(C)C(=O)NC1c1ccccc1F` (stereo not given), the figure is -1.24%; as for `O=S(=O)(Nc1ccc(O)c2ccccc12)c1ccc(OC(F)(F)F)cc1`, 16.5% (active); as for `Cc1cc(C)n2ncc(C(=O)Nc3ccc4c(c3)OCCO4)c2n1`, 1.44%.

On to `Cc1cccc(NC(=O)C[C@H]2CC[C@H]3[C@@H](COc4ccc(NC(=O)Nc5ccccc5)cc4C(=O)N3C)O2)c1`, for which the inhibition was 1.61%. For `CCOc1ccc(NC(=O)c2cccc3c2C(=O)N(CC2CCCO2)C3)cc1` (stereo not given), the inhibition is 0.61%. In the case of `O=C(NCc1ccccn1)c1cnc2sccn2c1=O` it was 3.23%; in that of `CC(=O)c1ccc(OCC(=O)N(C)C2CCS(=O)(=O)C2)cc1` (stereo not given), 1.55%.

Turning to `Oc1c(CN2CCOCC2)ccc(CN2CCOCC2)c1O`, the inhibition was 58% (active). On to `O=C(CSc1nc2c(c(=O)[nH]1)CCCC2)N1CCCCC1`, for which the inhibition was 3.68%. As for `COc1ccc(-c2c(C(C)=O)c(C)nc3sc4c(=O)n(-c5ccc(C)cc5)nnc4c23)cc1`, the inhibition was -0.97%. With `COc1ccc(C2CC(c3cccs3)=NN2C(=O)COC(=O)c2cc3ccccc3cc2O)cc1OC` (stereo not given), the inhibition was 23% (active). `COC(=O)[C@]12C[C@H](CC(=O)NCCc3ccccc3OC)C(=O)N(Cc3ccco3)C1=C[C@H](C(C)C)O[C@@H]2C1CC1`: the inhibition was -0.43%. For `COc1ccc(C(=O)CSc2nnc(-c3cnccn3)n2-c2ccc(C)cc2)cc1`, the inhibition is 0.86%. In the case of `COc1ccc(C(C)=O)cc1CSc1nc2nc(C)cc(C)n2n1`, the inhibition was -4%. As for `c1ccc(C2=Nc3cccc4cccc(c34)N2)cc1`, the figure is 15.3% (active). In the case of `CCOC(=O)c1ccn(-c2nc(-c3ccco3)cc(C(F)(F)F)n2)n1` it was -1.1%; in that of `COc1ccc(NC(=O)N2CCCC2C(=O)NCc2ccccc2Cl)cc1` (stereo not given), -4.21%.

For the origin of these results see PubChem BioAssay AID743269 (The Scripps Research Institute Molecular Screening Center, 2014).
